From PubChem BioAssay
The list is not random: actives were taken first. Their share in the collection is about 1.3%.
TRPV1 ag – agonists of human vanilloid receptor 1 (TRPV1); Q8NER1; TRPV1-expressing cells, Fluo-8 calcium influx, agonist mode; activation, % at 8.33 µM; 320,000 compounds, 0.19% hits; AID 540275; in the data active = activation above about 80%; inconclusive = between about 30% and that limit
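Cells expressing TRPV1 were dye-loaded with Fluo-8 and read kinetically: 10 s baseline, 3 min after compound (agonist portion), then 2 min after EC20 capsaicin (allosteric enhancer portion). Calcium-bound dye fluorescence at 480/520 nm.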
KCNH2 3.1 block – blocks the human KCNH2 3.1 channel isoform; AID 720553; U2OS KCNH2 3.1, thallium flux FluxOr; active compounds read low; activity change, % (tested at about 1.8 µM); 340,000 compounds, 0.95% hits;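 active = maximum activity change below -70%; inconclusive = maximum activity change from -70% to -50%; inactive = maximum activity change above -50%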;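 also: thallium influx rate constant from kinetic fluorescence after stimulation buffer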
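Thallium flux via FluxOr fluorescence (Red40 quencher, 45 min loading) in U2OS cells virally expressing the KCNH2 3.1 isoform (1.77 x 10^8 /mL virus, overnight at 37 C). Rate constants from 2-min kinetic reads post-stimulation, normalised to positive and negative controls.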
hERG WT inh – blocks the wildtype human KCNH2 potassium channel; Q12809; U2OS, BacMam KCNH2, thallium flux FluxOr; active compounds read low; 340,000 compounds, 0.37% hits; activity change, % at 1.84 µM;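 active = maximum activity change below -70%; inconclusive = maximum activity change between -70% and -50%; inactive = maximum activity change above -50%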
Target sequence (Q12809 whole entry, looked up): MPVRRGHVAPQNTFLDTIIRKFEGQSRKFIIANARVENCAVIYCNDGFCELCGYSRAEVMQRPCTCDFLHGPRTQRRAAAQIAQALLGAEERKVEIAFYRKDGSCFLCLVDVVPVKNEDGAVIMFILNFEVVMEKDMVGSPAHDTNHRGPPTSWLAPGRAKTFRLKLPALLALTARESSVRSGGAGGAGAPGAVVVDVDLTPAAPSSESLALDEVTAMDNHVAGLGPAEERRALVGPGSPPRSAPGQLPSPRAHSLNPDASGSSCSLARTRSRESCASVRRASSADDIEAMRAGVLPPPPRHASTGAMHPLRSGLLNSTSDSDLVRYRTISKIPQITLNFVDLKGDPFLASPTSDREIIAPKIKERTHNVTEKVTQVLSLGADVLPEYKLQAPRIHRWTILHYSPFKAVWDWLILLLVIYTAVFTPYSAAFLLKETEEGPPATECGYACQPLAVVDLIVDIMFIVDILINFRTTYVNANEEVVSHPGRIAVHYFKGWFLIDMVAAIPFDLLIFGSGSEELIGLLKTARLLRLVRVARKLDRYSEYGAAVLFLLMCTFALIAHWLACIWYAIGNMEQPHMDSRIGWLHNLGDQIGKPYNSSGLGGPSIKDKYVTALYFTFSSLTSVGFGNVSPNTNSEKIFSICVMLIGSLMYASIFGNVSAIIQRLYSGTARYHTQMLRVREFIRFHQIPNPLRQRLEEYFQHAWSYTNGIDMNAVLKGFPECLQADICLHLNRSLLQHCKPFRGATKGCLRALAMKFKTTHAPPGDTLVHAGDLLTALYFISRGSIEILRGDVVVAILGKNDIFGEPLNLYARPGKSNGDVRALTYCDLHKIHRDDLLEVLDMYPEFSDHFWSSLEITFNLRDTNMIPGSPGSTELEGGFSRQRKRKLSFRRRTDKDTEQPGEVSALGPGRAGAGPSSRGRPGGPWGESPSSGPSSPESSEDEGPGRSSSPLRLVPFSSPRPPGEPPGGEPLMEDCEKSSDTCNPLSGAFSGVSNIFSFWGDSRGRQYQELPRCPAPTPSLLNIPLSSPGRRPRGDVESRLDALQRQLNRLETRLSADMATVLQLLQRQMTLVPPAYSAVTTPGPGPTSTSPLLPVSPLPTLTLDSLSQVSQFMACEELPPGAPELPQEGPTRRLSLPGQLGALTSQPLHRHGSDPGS
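U2OS cells transduced with wild-type KCNH2 virus are loaded with FluxOr dye for 45 min, and thallium flux is measured in kinetic reads before and after stimulation buffer. Rate constants are normalized to DMSO controls.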
TRPV1 potentiator – enhances activation of the human vanilloid receptor TRPV1; 320,000 compounds, 0.02% hits; AID 540277; TRPV1-expressing cells, Fluo-8 calcium influx, capsaicin EC20 potentiation; Q8NER1; potentiation, % at 8.33 µM; in the data active = potentiation above about 80%; inconclusive = between about 30% and that limit
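TRPV1-expressing cells were cultured overnight at 35.5C and loaded with Fluo-8 calcium dye for 40 to 90 min at room temperature. After a 10 s baseline, compound was added and calcium influx was read kinetically for 3 min (ex 480/em 520 nm).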
Hits are given with their value; ! = a repeat was not active.

Screening OC(COc1ccc(Cl)cc1)CN1C2=NCCCN2c2ccccc21 (stereo unspecified) returned TRPV1 ag inactive, KCNH2 3.1 block -97.2, hERG WT inh -146.1 and TRPV1 potentiator inactive.
CCOc1ccccc1CN1CCN(Cc2[nH]c3ccccc3c2C)CC1CCO (stereo unspecified) was read as TRPV1 ag inactive, KCNH2 3.1 block -74, hERG WT inh inactive and TRPV1 potentiator inactive.
For C/C(=C\c1ccccc1)CN1CCN(c2ccccc2)CC1 the results were TRPV1 ag inactive, KCNH2 3.1 block inactive, hERG WT inh inactive and TRPV1 potentiator inactive.
For O=C(Nc1ccccc1Cl)C1CCCN(S(=O)(=O)c2ccc(-n3cnnn3)cc2)C1 (stereo unspecified) the results were TRPV1 ag inactive, KCNH2 3.1 block inactive, hERG WT inh inactive and TRPV1 potentiator inactive.
Screening COc1ccc(C(=O)NCCSC2CCCCC2)cc1 returned TRPV1 ag inconclusive, KCNH2 3.1 block -112.3, hERG WT inh inactive and TRPV1 potentiator inactive.
Screening CC(C)(C)c1cc(C(=O)NNC(=O)c2ccc(Cl)cc2)no1 returned TRPV1 ag 82, KCNH2 3.1 block inactive, hERG WT inh inactive and TRPV1 potentiator inactive.
Screening O=C(Cc1ccc(Br)cc1)NCc1ccccc1 returned TRPV1 ag inconclusive, KCNH2 3.1 block inactive, hERG WT inh -299.9 and TRPV1 potentiator inactive.
`O=C(c1cc([N+](=O)[O-])ccc1N1CCOCC1)N1CCCCC1` gave TRPV1 ag inactive, KCNH2 3.1 block inactive, hERG WT inh inactive and TRPV1 potentiator inactive.
N#Cc1ccc(-c2ccc(OCC(O)CN3CCOCC3)cc2)cc1 (stereo unspecified) was read as TRPV1 ag inactive, KCNH2 3.1 block inactive, hERG WT inh inactive and TRPV1 potentiator inactive.
Screening Cc1cc(=O)[nH]c2nnc(-c3ccc(Cl)cc3)n12 returned TRPV1 ag inactive, KCNH2 3.1 block inactive, hERG WT inh inactive and TRPV1 potentiator inactive.
`CC(C)c1ccccc1NCC(=O)N1CCN(Cc2ccccc2)CC1` gave TRPV1 ag inconclusive, KCNH2 3.1 block inactive, hERG WT inh inactive and TRPV1 potentiator inactive.
Screening O=C(Nc1cccc(Cl)c1)c1nc[nH]c1C(=O)Nc1ccccc1F returned KCNH2 3.1 block inactive and hERG WT inh -71.
For CN1CCN(CCCNc2c(C=O)c(=O)[nH]c3ccccc23)CC1 the results were TRPV1 ag inactive, KCNH2 3.1 block inactive, hERG WT inh inactive and TRPV1 potentiator inactive.
`Cc1ccc(CN2CCN(Cc3cccn3-c3nccs3)CC2CCO)cc1` (stereo unspecified) gave TRPV1 ag inactive, KCNH2 3.1 block -88, hERG WT inh inactive and TRPV1 potentiator inactive.
For COc1cc(OC)c(C(=O)OCC(=O)NC23CC4CC(CC(C4)C2)C3)cc1OC the results were KCNH2 3.1 block inactive and hERG WT inh inactive.
COc1ccc(Cn2c(CO)cnc2SCC(=O)Nc2cccc(NC(C)=O)c2)cc1 was read as TRPV1 ag inactive, KCNH2 3.1 block inactive, hERG WT inh inactive and TRPV1 potentiator inactive.
For COC(=O)/C(=N\OCc1ccc(C#N)cc1)c1c(C)nn(C)c1C the results were TRPV1 ag inactive, KCNH2 3.1 block inactive, hERG WT inh inactive and TRPV1 potentiator inactive.
`CCOC(=O)c1[nH]c2ccc(F)cc2c1NC(=O)CN1CCN(C/C=C/c2ccccc2)CC1` gave TRPV1 ag inactive, KCNH2 3.1 block inconclusive, hERG WT inh -90 and TRPV1 potentiator inactive.
CC(NC(=O)C(=O)N1CCOCC1)C(c1cccs1)N1CCN(c2ccccc2F)CC1 (stereo unspecified) was read as TRPV1 ag inconclusive, KCNH2 3.1 block -122, hERG WT inh inactive and TRPV1 potentiator inactive.
`CC1CCC(NC(=O)CSc2nnnn2C)CC1` (stereo unspecified) gave TRPV1 ag inactive, KCNH2 3.1 block inactive, hERG WT inh inactive and TRPV1 potentiator inactive.
For O=C(N/N=C/C=C/c1ccccc1)c1ccccn1 the results were TRPV1 ag 97, KCNH2 3.1 block inactive, hERG WT inh inactive and TRPV1 potentiator inactive.
`CN1/C(=C\C=C2/C(=O)Oc3ccccc3C2=O)C(C)(C)c2ccccc21` gave TRPV1 ag 106.7, KCNH2 3.1 block inactive, hERG WT inh inconclusive and TRPV1 potentiator inactive.
`Nn1c(Cc2ccccc2)nc2ccccc2c1=O` gave KCNH2 3.1 block inactive and hERG WT inh inactive.
Screening CCCCNC(=O)Cn1c(=O)c2c(ncn2CC)n(Cc2ccccc2)c1=O returned TRPV1 ag inactive, KCNH2 3.1 block inactive, hERG WT inh inactive and TRPV1 potentiator inactive.
For Fc1ccc(C2N(c3ccccc3)C(=S)N3CCCN23)cc1 (stereo unspecified) the results were TRPV1 ag inactive, KCNH2 3.1 block -100, hERG WT inh -110 and TRPV1 potentiator inactive.
Screening Cc1ccc(C)c(Nc2nc3c(S(=O)(=O)c4ccccc4)nnn3c3ccccc23)c1 returned TRPV1 ag inactive, KCNH2 3.1 block -72, hERG WT inh inactive and TRPV1 potentiator inactive.
Screening O=C(c1cnn2c(C(F)F)cc(C3CC3)nc12)N1CCCC1 returned TRPV1 ag inactive, KCNH2 3.1 block -99, hERG WT inh inactive and TRPV1 potentiator inactive.
For Cc1nn(C)cc1C(=O)Nc1ccc2c(c1)OCCO2 the results were TRPV1 ag inactive, KCNH2 3.1 block inactive, hERG WT inh inactive and TRPV1 potentiator inactive.
Screening CC(C)OCC(O)CN1CCC(Cc2ccccc2)CC1 (stereo unspecified) returned TRPV1 ag inactive, KCNH2 3.1 block inactive, hERG WT inh inactive and TRPV1 potentiator inactive.
COc1ccc(C2(C)NC(=O)N(CC(=O)Nc3ccc4[nH]c(=O)[nH]c4c3)C2=O)cc1 (stereo unspecified) was read as TRPV1 ag inactive, KCNH2 3.1 block inactive, hERG WT inh inactive and TRPV1 potentiator inactive.
Screening CC1(C)CC(=O)C2=C(C1)N=C1c3ccccc3C(=O)C1C2c1ccc(Cl)cc1 (stereo unspecified) returned TRPV1 ag inconclusive, KCNH2 3.1 block inactive, hERG WT inh inactive and TRPV1 potentiator inactive.
Screening CCN1C(Nc2ccccc2)=NC[C@@H]1Cc1ccccc1 returned TRPV1 ag inactive, KCNH2 3.1 block -109.0, hERG WT inh inactive and TRPV1 potentiator inactive.
For O=Cc1c[nH]c2ccccc12 the results were TRPV1 ag inactive and TRPV1 potentiator inactive.
Screening O=C1OC(c2ccccc2)=C/C1=C/N1CCCCC1 returned TRPV1 ag 80.9, KCNH2 3.1 block inactive, hERG WT inh inactive and TRPV1 potentiator inactive.
Screening Cc1cc(-c2cc(-c3ccccc3)on2)nc(NC2CCCC2)n1 returned TRPV1 ag inactive, KCNH2 3.1 block -70.4, hERG WT inh inactive and TRPV1 potentiator inactive.
Cc1csc2nc(NC(=O)c3ccccc3)sc(=O)c12 was read as TRPV1 ag inactive, KCNH2 3.1 block -79, hERG WT inh inactive and TRPV1 potentiator inactive.
